Shown are actives, neighbours in structure and some others; about 10% of the full set was active somewhere.
Six1-Eya2 blk: inhibitors of human Six1/Eya2 interaction. Q15475+O00167. AlphaScreen GST-Six1/His-Eya2 binding, biochemical; active compounds read low. activity change, % (no concentration beside the values). hit rate 0.56% among 360,000; in the data active = activity change below about -65%; inconclusive = mostly about -30% to -63%; also: % is scaled to controls: 0 for no effect and ±100 for the full control effect
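Compounds are tested against tagged Six1 and Eya2 proteins bridged by glutathione donor and nickel acceptor beads; after a one-hour incubation at 37 °C without light, AlphaScreen emission is recorded.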
G9a inh: G9a (human) methyltransferase inhibition. Q96KQ7. G9a H3K9 monomethylation, AlphaScreen, 2 h. Potency, µM (doses to about 102 µM), inactives show top-dose activity, negative = inhibition, most hits filed as inhibitors. hit rate 8.8% among 350,000. AID 504332; also: potency is read from the fitted curve at half-maximal effect; % is scaled to controls: 0 for no effect and ±100 for the full control effect; nearly all actives have a fitted effect of over 75% in size
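G9a (20 nM) preincubated 15 min RT with compounds, then 500 nM biotinylated H3K9 peptide and 20 uM SAM added; 2 h RT reaction. Monomethyl-H3K9 product detected by AlphaScreen with anti-H3K9me1 antibody, streptavidin donor and anti-rabbit IgG acceptor beads.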
CtBP-E1A blk: blocks the CtBP interaction with E1A. AlphaScreen GST-E1A/His-CtBP binding, 1536-well; active compounds read low. activity change, % (test concentration not listed). hit rate 0.49% among 340,000; in the data active = activity change below about -65%; inconclusive = mostly about -30% to -63%; also: % is scaled to controls: 0 for no effect and ±100 for the full control effect
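GST-E1A and His-tagged CtBP (125 nM each as 5X stock) were preincubated with pin-transferred compound for 2 h at 37 °C in the dark, then glutathione donor and nickel acceptor beads were added for 1 h before AlphaScreen reading.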
BAZ2B inh: inhibitors of human BAZ2B bromodomain | AlphaScreen BAZ2B-H3K14Ac peptide displacement | hit rate 4.4% among 360,000 | Potency, µM (series often up to 114 µM), for inactives: top-dose activity change, negative = inhibition, most hits filed as inhibitors | Q9UIF8; also: potency is read from the fitted curve at half-maximal effect; % is scaled to controls: 0 for no effect and ±100 for the full control effect; nearly all actives have a fitted effect of over 60% in size
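BAZ2B (50 nM) with biotin-H3(5-23)K14Ac peptide (50 nM) in PBS pH 7.4, 0.01% Tween-20, preformed 30 min, then compound 30 min at room temperature; top concentration 110uM. AlphaScreen streptavidin donor/nickel chelate acceptor beads (10 ug/mL final), 20 min dark, signal read.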
JMJD2A Tudor inh: blocks the human JMJD2A Tudor domain. O75164. hit rate 4.4% among 390,000. Potency, µM (series often up to 114 µM), for the others: at the top dose activity change, negative = inhibition, usual class: inhibitors. AlphaScreen JMJD2A-Tudor / H3K4me3 peptide binding; also: potency is read from the fitted curve at half-maximal effect; % is scaled to controls: 0 for no effect and ±100 for the full control effect; nearly all actives have a fitted effect of over 50% in size
Target sequence (O75164 whole entry, looked up, the tested form may be a part): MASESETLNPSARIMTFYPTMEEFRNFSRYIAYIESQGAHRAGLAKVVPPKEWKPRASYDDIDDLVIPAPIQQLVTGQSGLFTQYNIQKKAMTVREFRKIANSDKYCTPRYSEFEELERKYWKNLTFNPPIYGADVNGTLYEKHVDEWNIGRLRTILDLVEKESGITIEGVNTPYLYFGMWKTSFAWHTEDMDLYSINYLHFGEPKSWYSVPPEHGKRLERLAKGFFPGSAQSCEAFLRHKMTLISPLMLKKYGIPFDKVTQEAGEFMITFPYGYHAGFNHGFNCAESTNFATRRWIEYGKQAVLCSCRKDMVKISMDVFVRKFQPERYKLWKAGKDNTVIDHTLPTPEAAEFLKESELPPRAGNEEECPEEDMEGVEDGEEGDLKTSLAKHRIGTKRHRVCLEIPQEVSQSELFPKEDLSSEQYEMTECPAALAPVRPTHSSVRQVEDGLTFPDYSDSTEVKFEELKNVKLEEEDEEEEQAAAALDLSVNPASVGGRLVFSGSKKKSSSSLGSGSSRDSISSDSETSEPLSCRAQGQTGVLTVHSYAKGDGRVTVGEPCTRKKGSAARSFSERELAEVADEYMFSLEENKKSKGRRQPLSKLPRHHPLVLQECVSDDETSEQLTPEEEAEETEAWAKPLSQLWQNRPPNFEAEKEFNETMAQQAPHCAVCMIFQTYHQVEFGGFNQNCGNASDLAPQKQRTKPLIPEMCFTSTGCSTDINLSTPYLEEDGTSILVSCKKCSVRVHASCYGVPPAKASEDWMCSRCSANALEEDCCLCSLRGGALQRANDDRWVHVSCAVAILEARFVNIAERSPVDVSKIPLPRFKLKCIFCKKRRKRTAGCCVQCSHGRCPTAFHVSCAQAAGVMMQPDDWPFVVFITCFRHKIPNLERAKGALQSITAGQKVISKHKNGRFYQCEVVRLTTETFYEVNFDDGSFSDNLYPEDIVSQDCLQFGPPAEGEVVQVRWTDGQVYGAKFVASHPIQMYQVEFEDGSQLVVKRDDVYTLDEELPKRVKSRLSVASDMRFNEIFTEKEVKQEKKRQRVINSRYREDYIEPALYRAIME
HP1b binding inh: blocks HP1-beta chromodomain binding to methylated histone tails | hit rate 0.56% among 390,000 | AlphaScreen HP1-beta / biotin-H3K9me3 peptide binding | Potency, µM (doses to about 114 µM), without a hit: at the highest dose activity change, negative = inhibition, most hits filed as inhibitors | AID 540317 | P83916; also: potency is read from the fitted curve at half-maximal effect; nearly all actives have a fitted effect of over 70% in size
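AlphaScreen: HP1-beta (50 nM) preformed 30 min with biotin-H3(1-18)K9me3 peptide (50 nM) in PBS pH 7.4, 0.01% Tween-20. Compound added for 30 min at RT, then streptavidin donor/nickel chelate acceptor beads (10 ug/mL) for 30 min.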
An asterisk follows results filed as active; ? = inconclusive; / = no result given; [ ] = another dose, or the depositor's remark. Unless noted, calls follow the shape of the dose curve; as a rule, active = well fitted inhibition curve with a large enough effect; inconclusive = small, poorly fitted or top-dose-only effect; inactive = no such curve, though single readings can be large or run the other way.

SMILES	Six1-Eya2 blk	G9a inh	CtBP-E1A blk	BAZ2B inh	JMJD2A Tudor inh	HP1b binding inh
CCCCCC/C=C1\CC(C(=O)OCC)Oc2ccccc21 (stereo not drawn) (tested in a mixture with another compound)	/	170%	/	/	/	/
O=C(N/N=C/c1cn(Cc2cccc(F)c2)c2ccccc12)c1cc(O)cc(O)c1	-75*	/	-72*	6.3µM*	7.1µM*	11µM*
C#CCn1cc(/C=N/Nc2nc3ccccc3[nH]2)c2ccccc21	-22	50µM*	-21	40µM*	50µM*	?
O=C(O)/C=C/C(=O)Nc1ccccc1SC(F)(F)C(F)(F)C(F)(F)F	10	45µM*	14	-19%	?	28%
Cc1cccc(NC(=O)CSCC(=O)Nc2ccc(S(=O)(=O)N3CCCCC3)cc2)c1	-4	32µM*	3	-2%	-14%	49%
CN(C)c1cccc(C(=O)Nc2nnc(Cc3ccccc3)s2)c1	27	40µM*	-8	-31%	?	4%
Cc1c(C=O)c2ccccn2c1C(=O)c1cccs1	-18	50µM*	?	-26%	-1%	33%
CCC(=O)N1CCc2cc(S(=O)(=O)CCC(=O)Nc3cccc(F)c3)ccc21	-2	22µM*	6	9%	7%	36%
COc1ccc(NC(=O)C(CCCCNC(=O)OC(C)(C)C)NC(=O)OCc2ccccc2)cc1 (centres undefined)	7	3.5µM*	16	?	?	1%
Cc1ccc(-c2cc(C3C4C=CCCC4(C)C(=O)N3Cc3ccccc3)ccc2F)cc1 (centres undefined)	/	/	/	/	-20%	6%
Cc1cc(C)c2oc(-c3cccc(NC(=O)c4cc5ccccc5o4)c3)nc2c1	/	1%[59 µM]	/	2%	-12%	21%
COC(=O)c1cc(C(=O)c2cc(F)ccc2O)cn2c(=O)c3c(C)c(C)sc3nc12	-5	?	-18	-29%	40µM*	-19%
CCOc1ccc(Br)cc1C(=S)N1CCCC1	-2	17%[0.501 µM]	/	9%	12%	21%
O=C(NCc1ccco1)C1CC(c2ccccc2O)=NO1 (centres undefined)	-2	/	-2	79µM*	?	2%
CCOc1ccccc1NC(=O)CSc1ccc2nnc(CCNS(=O)(=O)c3ccccc3)n2n1	/	-3%[59 µM]	/	-22%	?	31%
O=C(NNS(=O)(=O)c1ccccc1[N+](=O)[O-])c1ccc(F)cc1	-3	/	4	-3%	-31%	43%
O=C(OCC#CCSc1nnc(-c2cccc3ccccc23)o1)c1ccc(OC(F)F)cc1	/	/	/	/	17%	/
Cc1cc(=O)n2c(C(=O)Nc3ccc(F)c(Cl)c3)c(C(=O)Nc3cccc(C)c3C)sc2n1	/	11µM*	/	-1%	-22%	-12%
O=C(NC(=S)NC1CCCc2ccccc21)c1ccco1 (centres undefined)	-15	-35%	-7	-31%	-6%	34%
CCc1ccc(NC(=O)CS(=O)CC(=O)Nc2ccc(N3CCOCC3)cc2)cc1 (centres undefined)	-2	50µM*	9	79µM*	40µM*	4%
CN(CCN1CCOCC1)C(=O)CC1C(=O)NCCN1Cc1ccccc1C(F)(F)F (centres undefined)	4	45µM*	2	-27%	-10%	46%
CCCCOC(=O)c1sc2nc(N3CCOCC3)c3c(c2c1N)CC(C)(C)OC3	17	-13%[12.7 µM]	3	4%	-12%	27%
Cc1cccc(NC(=O)Cn2c(=O)n(CCC(=O)N3CCc4ccccc4C3)c(=O)c3ccccc32)c1	/	-9%[59 µM]	/	-2%	-24%	1%
COc1ccc(S(=O)(=O)Nc2ccc3c(c2)CCC3)cc1	0	-8%	1	6%	10µM*	-12%
Cc1ccc(N/N=C(/Sc2nnnn2-c2ccccc2)C(=O)c2ccccc2)cc1	-78*	10%[59 µM]	?	?	?	-7%
SMILES	Six1-Eya2 blk	G9a inh	CtBP-E1A blk	BAZ2B inh	JMJD2A Tudor inh	HP1b binding inh
CCCn1c(=S)[nH]c2cc(C(=O)NCC3CCCO3)ccc2c1=O (centres undefined)	0	10µM*	6	-8%	-1%	51%
COc1ccc(/C=C2/SC(=S)N(CCCC(=O)Nc3ccccc3C(=O)O)C2=O)cc1	-1	79µM*	-1	?	?	-32%
COC(=O)COc1ccc(Oc2nc(NC(C)(C)C)nc(N3CCOCC3)n2)nn1	/	1%[59 µM]	/	-4%	-11%	8%
CCOC(=O)c1c(NC(C)=O)c2c3c(sc2n1Cc1nc(-c2ccccc2OCC)oc1C)CCCC3	/	2%[59 µM]	/	-17%	-4%	33%
O=S1(=O)CC(O)C(NCc2ccco2)C1 (centres undefined)	3	-10%[59 µM]	-1	0%	7%	16%
Cc1cccc(N=Nc2c(C)nn(-c3ccccc3)c2N)c1C	?	10µM*	?	18µM*	25µM*	?
COC(=O)Nc1ccc(S(=O)(=O)N2CCN(C)CC2)cc1	-5	?	-1	4%	79µM*	22%
Cc1cccc(-n2c(C)cc(/C=C3/C(=N)N4C(c5ccccc5)=CSC4=NC3=O)c2C)c1	14	-6%[59 µM]	2	2%	-26%	8%
COc1cc2[nH]c3c(N4CCN(c5ccccn5)CC4)ncnc3c2cc1OC	?	45µM*	-29	?	-28%	-9%
CCC(C)Sc1nc2c(c(=O)[nH]c(=O)n2C)n1Cc1ccccc1Cl (centres undefined)	-7	25µM*	1	-14%	1%	7%
CCN(CC)S(=O)(=O)c1ccc(N2CCCC2)c(NS(=O)(=O)c2ccccc2)c1	-3	3%[59 µM]	-8	10%	-25%	33%
C=CCOc1cccc(C2/C(=C(\O)c3ccc4c(c3)OCCO4)C(=O)C(=O)N2Cc2cccnc2)c1 (centres undefined)	0	/	3	50µM*	?	-2%
CCCCn1c(O)c(N=NC(=O)c2ccccc2NS(=O)(=O)c2cccs2)c2ccccc21	-20	-4%[59 µM]	-16	-32%	-27%	31%
Cc1ccc(C(=O)Nc2ccccc2C(=O)O)cc1S(=O)(=O)Nc1ccccc1	-2	-7%[59 µM]	/	1%	-5%	27%
C/C=C/C=C\C(=O)Nc1cccc(C2=NOC3(C2)C[C@H](C(N)=O)N(C(=O)/C=C/C)C3)c1 (some centres undefined)	-23	?	-4	-4%	79µM*	?
COc1ccccc1OCC(=O)Nc1c(C(=O)c2ccc(F)cc2)oc2ccccc12	/	-3%[59 µM]	/	-1%	-5%	17%
O=C(O)c1ccc(N/N=C/c2cccc(F)c2)cc1	-18	?	6	5%	-26%	22%
CCN(CC)CCN1C(=O)C(=O)/C(=C(/O)c2ccc(F)cc2)C1c1ccncc1 (centres undefined)	1	11%[59 µM]	-19	-4%	-21%	28%
Cn1nc(-c2ccccc2F)c2cc(C(=O)NCc3cccc(Cl)c3)sc21	/	-10%[59 µM]	/	-8%	-26%	4%
CC(C)(C)C(=O)N1CCN(c2ccc([N+](=O)[O-])cc2Cl)CC1	-1	/	-3	/	-20%	30%
Cc1cc(C)c(C)c(OCCN2CC(C)OC(C)C2)c1 (centres undefined)	-5	1.8µM*	8	32µM*	5.6µM*	?
Cc1cccc(NC(=O)c2cc(-c3ccco3)nc3ccccc23)n1	2	32µM*	5	?	-26%	34%
CC(C)CC(=O)Nc1nnc(SCc2cc(=O)n3ccccc3n2)s1	/	29%[59 µM]	/	3%	-7%	24%[57 µM]
